Test results taken from PubChem BioAssay AID1851 (National Center for Advancing Translational Sciences (NCATS), 2009).
“And” between values parts separate entries of the source, which are not always exact repeats. Equal values may be shown once. In all, about 16,000 compounds went through this assay and about 5,700 (36%) were called active. Another 24% or so got no clear call; they are omitted. The list shows a part of the results. A number with no mark means an inactive call. Calls follow the shape of the dose curve; as a rule, active = well fitted curve in the direction sought with a large enough effect; inconclusive = small, poorly fitted or top-dose-only effect, or effect the other way; inactive = no such curve, though single readings can be large or run the other way.

biological target: Cytochrome P450 1A2 (Homo sapiens) (UniProt P05177); assay: Cytochrome panel assay with activity outcomes; details: recombinant CYP, pro-luciferin dealkylation, luminescence, p450-cyp1a2; series mostly up to 57.1 µM; activity, negative = inhibition: at the top concentration
% is scaled to controls: 0 for no effect and ±100 for the full control effect.

Chain of Cytochrome P450 1A2 (Homo sapiens) (P05177 whole entry, looked up): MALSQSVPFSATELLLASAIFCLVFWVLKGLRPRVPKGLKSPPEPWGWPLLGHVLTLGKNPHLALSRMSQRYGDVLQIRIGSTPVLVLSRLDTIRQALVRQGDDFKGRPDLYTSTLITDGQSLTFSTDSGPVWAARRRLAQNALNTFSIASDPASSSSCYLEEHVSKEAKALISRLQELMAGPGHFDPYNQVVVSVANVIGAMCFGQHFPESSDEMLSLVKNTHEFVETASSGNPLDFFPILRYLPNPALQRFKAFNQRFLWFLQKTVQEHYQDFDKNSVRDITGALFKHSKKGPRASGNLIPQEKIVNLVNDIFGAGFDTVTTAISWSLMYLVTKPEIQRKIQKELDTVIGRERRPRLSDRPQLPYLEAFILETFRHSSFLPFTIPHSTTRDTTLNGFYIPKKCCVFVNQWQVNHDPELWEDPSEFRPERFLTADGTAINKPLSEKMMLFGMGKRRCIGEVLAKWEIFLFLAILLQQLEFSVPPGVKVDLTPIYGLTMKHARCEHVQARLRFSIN

SMILES	activity, negative = inhibition	AC50
OC(CNCc1ccc(F)cc1)(c1ccc(F)cc1)c1ccc(F)cc1	4.03%	
Oc1cc2c(c(Cl)c1O)CCNC[C@H]2c1ccccc1	-20.5%	
CCOC(=O)N1CCC(NS(=O)(=O)c2ccc3c(c2)C(C)(C)C(=O)N3C)CC1	14%	
C/C(CCN1CCCc2nc(C)c(C)cc21)=N\O[C@@H](C)c1cn([C@H](CO)Cc2ccccc2)nn1	-5.46% [at 11.4 µM] and -2.73% [at 11.4 µM]	
COc1cc(/C=C\c2ccc(OC)cc2OC)cc(OC)c1		0.794 µM (active)
O=[N+]([O-])c1ccc(CSc2ncnc3c2ncn3[C@@H]2O[C@@H](CO)[C@@H](O)[C@H]2O)cc1	-12.3%	
Cc1cc([N+](=O)[O-])c(C)c(Br)c1C		1 µM (active)
O=C1N=C(N2CCOCC2)S/C1=C\C=C/c1ccccc1		14.1 µM (active)
COCCOC(=O)C1=C(C)NC(=O)N(C(C)=O)C1c1ccc(Cl)cc1 (stereo not drawn)	-20.4%	
Cc1ccc(C)c(C(=O)CN2C(=O)c3ccccc3S2(=O)=O)c1	-17.5%	
CC1(C)C(=O)N(CCN2CCC(C(=O)c3ccc(F)cc3)CC2)c2ccccc21	-12.4%	
CCOc1ccc(/C=C/C2=Cc3c(sc(NC(=O)CSc4n[nH]c(N)n4)c3C#N)C(C)(C)C2)cc1	-14.8%	
O=C(OC1CCN(c2ncc(C(F)(F)F)cc2Cl)CC1)c1ccccc1	-17.9%	
CC1CCCC(n2c(=S)[nH]c3ccccc3c2=O)C1C (stereo not drawn)		7.08 µM (active)
O=C(N/N=C/c1ccc(Sc2nc3ccccc3s2)c([N+](=O)[O-])c1)c1ccccn1	-13.5%	
CCc1nc(SCC(=O)NNC(=O)C2CCCCC2)c2ccccc2n1	1.59%	
O=C(O)c1cc(S(=O)(=O)N2CCCCC2)ccc1F	14.6%	
COc1cc2nc(N3CCN(C(=O)OCc4ccccc4)[C@H](C(=O)NC(C)(C)C)C3)nc(N)c2cc1OC	-14.2%	
COc1ccc(NC(=O)c2cc(C(C)C)on2)cc1OC		15.8 µM (active)
CN(Cc1ccco1)c1ncnc2ccc(-c3cccc(NS(C)(=O)=O)c3)cc12		0.398 µM (active)
CN(C)C[C@H]1CCC[C@@H](CN(C)C)C1=O	-12.2% [at 11.4 µM]	
Cn1c(=O)c(-c2ccccc2)nc2cnc(OCc3ccccc3)nc21		1.58 µM (active)
CN1CCN(NC(=O)c2cccc(F)c2)CC1	-1.53%	
Nc1nc(-c2cc(-c3cccc4ccccc34)nc(N)n2)cc(-c2cccc3ccccc23)n1	-4.4% [at 2.29 µM]	

SMILES	activity, negative = inhibition	AC50
Cc1cccc(NC(=S)N/N=C/c2ccc([N+](=O)[O-])s2)c1		1.41 µM (active)
COc1ccc2[nH]cc(CCNc3ccnc(-c4ccc(N(C)C)cc4)n3)c2c1		0.631 µM (active)
O=C(NCC1CCCO1)C1CCC(=O)N1CCc1ccccc1 (stereo not drawn)	-5.31%	
Cc1ccc(S(=O)(=O)/N=C(/Nc2c(C)n(C)n(-c3ccccc3)c2=O)c2ccc(Cl)cc2)cc1	-18.4%	
Cc1c2cnccc2c(C)c2c1c1ccccc1n2CCOC(=O)c1ccccc1		0.0794 µM (active)
O=C(CSCc1cccc(Cl)c1)NCc1ccc2c(c1)OCO2		3.16 µM (active)
COc1cccc(-c2csc(N3CCN(C(=S)Nc4ccccc4)CC3)n2)c1		3.16 µM (active)
Cn1c(SC2=CS(=O)(=O)c3ccccc32)nc2ccccc21		6.31 µM (active)
COc1ccc(/C(O)=C2/C(=O)C(=O)N(CCN3CCOCC3)C2c2ccc(C)cc2)cc1 (stereo not drawn)	8.1%	
O=[N+]([O-])c1ccc(N2CCC(=NOCc3ccc(Cl)cc3)CC2)cc1	-21.2%	
CN(C)C(=C(C#N)C#N)N1CCN(c2ccc(Cl)c(Cl)c2)CC1		25.1 µM (active)
CC(C)=CCc1c(C)nc2ccccc2c1C(=O)O	-22.6%	
Cn1ncc2c(Cl)ncnc21	-5.24% [at 11.4 µM]	
COc1cccc(-c2nc(NC3CCNCC3)c3ccccc3n2)c1		12.6 µM (active)
COc1ccc(Cc2nnc(NC(=O)c3ccc(Cl)c([N+](=O)[O-])c3)s2)cc1	9.74%	
COC(Cc1nnc(SC)n1-c1ccc(Cl)cc1)OC	20%	
O=c1nc(-c2ccccc2)n(-c2ccccc2)c2ncccc12	-20.5%	
C=CCNC(=O)c1onc(CSc2ccc(F)cc2)c1C(=O)O	-2.62%	
CCc1cc2c(nc1CC)CCN(CC/C(C)=N/OC[C@@H](O)COCc1ccco1)C2	-8.65% [at 11.4 µM]	
CN(Cc1ccco1)c1cc(-c2ccccc2Cl)ncn1		2.51 µM (active)
Cc1sc2nc(SCC(=O)C(C)(C)C)n(Cc3ccco3)c(=O)c2c1C		0.891 µM (active)
CN(C)C=Nc1ccc2nn(-c3ccccc3)nc2c1		0.708 µM (active)
Cc1nn(C(=O)CN2C(=O)c3ccccc3C2=O)c(C)c1Br	-9.22%	
CC(C)n1nnnc1SCC(=O)c1ccc2c(c1)OCCO2		5.01 µM (active)
